SMILES strings stand for the structures. About 1,000 (0.33%) of roughly 300,000 compounds were called active. No stated cut-off is given here; in the data, active means inhibition above about 28%; inactive means the rest. Many of the other results were omitted from the sample, so actives are more common in it than they were.

The experiment relates to EBNA-1 (Epstein-Barr virus nuclear antigen 1), Human herpesvirus 4. The experiment in a line: blockers of EBV EBNA-1 binding to DNA – biochemical, fluorescence polarization, primary screen (AID 1950). As to conditions: EBNA-1 DNA binding, at 14.8 µM, active compounds read high. For orientation: Fluorescence polarisation rises when a labelled molecule tumbles more slowly, as on binding a larger partner.
What is called inhibition is the change of the read-out against control, counted positive when it falls. Consider `Cc1[nH]c(C)c(S(=O)(=O)N2CCC(C)CC2)c1C(=O)N1CCCC1`, for which the inhibition is 14.2% (inactive).

As for `CCc1nonc1NC(=O)c1oc2ccc(Cl)cc2c1C`, the inhibition was 7.96% (inactive).

Take `CC(=O)N1CCCc2cc(S(=O)(=O)N3CCCC(C(=O)N4CCN(c5cccc(Cl)c5)CC4)C3)ccc21` (centres undefined): the inhibition is -6.48% (inactive).

Consider `COc1cccc(NC(=O)CCNS(=O)(=O)c2ccc3c(c2)oc(=O)n3C)c1`, for which the inhibition is -10.5% (inactive).

As for `CCN(CC(=O)Nc1c(F)cccc1F)C(=O)CN1c2cccc3cccc(c23)S1(=O)=O`, the inhibition is -4.49% (inactive).

In the case of `COc1ccc(C(=O)Nc2ccccc2C(=O)N/N=C/c2ccc(O)c(OC)c2)cc1`, the inhibition was 6.06% (inactive).

On to `COc1ccc(C(C(=O)NCc2ccccc2)N(Cc2cccs2)C(=O)c2cnccn2)cc1` (centres undefined), for which the inhibition is 4.32% (inactive).

`COc1cc(OC)c(C(=O)NCc2ccc3c(c2)OCO3)cc1OC`: the inhibition is -7.83% (inactive).

For `CCNS(=O)(=O)c1ccc(CCC(=O)N2CCN(c3cc(Cl)ccc3C)CC2)cc1`, the inhibition was -2.62% (inactive).

Consider `O=C1CC(Cc2ccc(Cl)cc2)C(=O)N1c1cc(Cl)ccn1` (centres undefined), for which the inhibition was -3.65% (inactive).

In the case of `Cc1ccc2nc(-c3ccc(NC(=O)CN(C)S(=O)(=O)c4ccccc4)cc3)sc2c1`, the inhibition is 72.6% (active).

On to `Cc1ccc(C(=O)NNC(=O)c2cccs2)cc1`, for which the inhibition was -0.94% (inactive).

For `CCOc1ccc(C(=O)Nc2ccncc2)cc1`, the inhibition was -2.27% (inactive).

In the case of `CCn1c(/C=C/Nc2ccccc2)[n+](CC)c2ccc(C(=O)OCC(F)(F)F)cc21`, the inhibition was -1.72% (inactive).

In the case of `CC(=O)c1c(C)[nH]c(C(=O)OCC(=O)Nc2sc3c(c2C#N)CCCC3)c1C`, the inhibition is 42.2% (active).

As for `O=c1o[nH]c(-c2ccccc2)c1N=Nc1c(F)cccc1Cl`, the inhibition is -1.23% (inactive).

`COc1cc(NS(=O)(=O)c2ccc(N=Cc3c(C)[nH]n(-c4ccccc4)c3=O)cc2)nc(OC)n1`: the inhibition is 14.1% (inactive).

For the molecule `NC(=O)C(Cc1ccccc1)NC(=O)C12CC3CC(CC(C3)C1)C2` (centres undefined), the inhibition was 3.55% (inactive).

For `COc1ccc(C(C[N+](=O)[O-])n2nc(C)cc2C)cc1` (centres undefined), the inhibition was 11% (inactive).

With `COc1ccc(CCn2c(NN=C3CCCC3)nc3c2c(=O)[nH]c(=O)n3C)cc1`, the inhibition was 1.13% (inactive).

Turning to `COc1cccc(N(CC(=O)Nc2cccc(F)c2)S(C)(=O)=O)c1`, the inhibition was -2.72% (inactive).

On to `CCc1ccc(NC(=O)Nc2ccncc2)cc1`, for which the inhibition was -0.73% (inactive).

As for `COc1ccc(CCn2c(NCCCN3CCOCC3)nc3c2c(=O)[nH]c(=O)n3C)cc1`, the inhibition was 5.1% (inactive).

`CCOc1cccc(SCc2noc(C(=O)NC(C)C)c2C(=O)O)c1`: the inhibition was 29.7% (active).

Turning to `CCCCNC(=O)CSc1nc2ccc(NC(=O)CSc3nnc(COc4ccccc4C)n3C)cc2s1`, the inhibition was -11.7% (inactive).

`Cn1c(-c2ccc(F)cc2)cnc1SCC(=O)NCc1ccco1`: the inhibition was 3.48% (inactive).

Turning to `CCOc1cccc(NC(=O)Cn2nc(-c3ccc4c(c3)OCCO4)ccc2=O)c1`, the inhibition is 35% (active).

Take `Cc1ccc(C(=O)NNC(=O)c2cc3cc4ccccc4nc3s2)cc1`: the inhibition was 66.7% (active).

On to `CCOc1ccc(NC(=O)c2ccc(NC(=O)COC(=O)c3ccc(NC(=O)CC#N)cc3)cc2)cc1`, for which the inhibition is 31.4% (active).

On to `Oc1cccc2ccc(/C=C/c3ccc(Br)s3)nc12`, for which the inhibition is 7.77% (inactive).

Regarding `CC1=NCCN1S(=O)(=O)c1cccc([N+](=O)[O-])c1`, the inhibition was -6.19% (inactive).

Consider `CCOc1ccc(N=C2NC(=O)S/C2=C\c2ccc(O)cc2)cc1`, for which the inhibition is 22% (inactive).

For the molecule `COCCNC(=O)c1onc(CSc2cccc(C)c2)c1C(=O)O`, the inhibition was -0.97% (inactive).

Turning to `CC(=O)Nc1ccc(S(=O)(=O)NCC(=O)OCc2cc(=O)oc3ccc4ccccc4c23)cc1`, the inhibition is 35.2% (active).

Take `Cc1ccc(O)c(-c2cc(C(=O)NCc3ccccc3)[nH]n2)c1`: the inhibition is 30.8% (active).

`O=C(CCS(=O)(=O)c1ccccc1)NC1CCCC1`: the inhibition is -3.67% (inactive).

On to `O=C(NCc1ccccc1)C1=C[C@@H](c2ccccc2)C[C@@H](OCCCCO)O1`, for which the inhibition was -2.36% (inactive).

Turning to `CCOc1ccc(S(=O)(=O)N2CCN=C2Cc2ccccc2)cc1C`, the inhibition is 4.47% (inactive).

For `COc1ccc(C)cc1NC(=O)NCc1ccccn1`, the inhibition was 110% (active).

Regarding `Nc1nc(SCC(=O)Nc2ccc(Cl)cc2C(F)(F)F)n[nH]1`, the inhibition was -6.65% (inactive).

`Cc1ccc(S(=O)(=O)N(CC(O)CN2C(=O)NC(C)(C)C2=O)c2cccc([N+](=O)[O-])c2)cc1` (centres undefined): the inhibition is -8.62% (inactive).

For `CC(=O)CC[C@@H](C)O[C@@H]1OC(C)[C@H](O)CC1O` (some centres undefined), the inhibition was 4.39% (inactive).

In the case of `CCCCCCCCCCCCC(NC(C)=O)(C(=O)OCC)C(=O)OCC`, the inhibition was -7.56% (inactive).

With `CCCCNC(=O)CCn1nc(-c2ccc(Cl)cc2)ccc1=O`, the inhibition is -9.91% (inactive).

Consider `COc1ccc(CCNC(=S)N2CCN(S(=O)(=O)c3ccc(Cl)cc3)CC2)cc1`, for which the inhibition is 7.36% (inactive).

Take `Cc1cc(Nc2ccc(Br)cc2)nc2ccccc12`: the inhibition was -8.6% (inactive).

Turning to `O=C(CN1CCCCC1)N1c2ccccc2Sc2ccc(C(F)(F)F)cc21`, the inhibition was -8.22% (inactive).

Take `Cc1ccc2c(C)c(C(=O)N(C)Cc3ccncn3)oc2c1C`: the inhibition was 3.76% (inactive).

Turning to `COc1ccc(-c2cc(=O)oc3cc(OCC(=O)N(C)C4CCS(=O)(=O)C4)ccc23)cc1` (centres undefined), the inhibition is -3.28% (inactive).

Take `O=C(Cc1ccccc1)Nc1cccc(NC(=O)c2ccccc2)c1`: the inhibition was -12.9% (inactive).

On to `Cc1cc2oc(=O)cc(CN(C)Cc3ccc(OC(F)F)cc3)c2cc1Cl`, for which the inhibition was 2.59% (inactive).

Regarding `CN(C)CCOc1cccc(Br)c1`, the inhibition is 2.94% (inactive).

Consider `CCN(CC)c1ccc2cc(C(N)=O)/c(=N\NC(=O)c3ccncc3)oc2c1`, for which the inhibition was 9.01% (inactive).

As to `O=C(NC1CCCC1)C(c1ccccn1)N(C(=O)c1csnn1)C1CCCC1` (centres undefined), the inhibition was 2.45% (inactive).

On to `COc1ccc(CNc2nc3c(c(=O)[nH]c(=O)n3C)n2Cc2ccccc2)cc1`, for which the inhibition is 28.1% (active).

Consider `COc1cc(NC(=O)CN(C)S(=O)(=O)c2ccc3nc(C)sc3c2)cc(OC)c1`, for which the inhibition was 1.78% (inactive).

With `Cc1ccc(NC(=O)c2cc(-c3ccccc3O)n[nH]2)cc1C`, the inhibition was -0.09% (inactive).

Turning to `CCC(=O)Nc1ccc(C(=O)Nc2ccc3c(c2)C(=O)N(CC2CCCO2)C3=O)cc1` (centres undefined), the inhibition is 57.9% (active).

For the molecule `CN1CCC(=NNC(=O)CN(c2cccc(Cl)c2)S(C)(=O)=O)CC1`, the inhibition is -1.28% (inactive).

`CCCS(=O)(=O)Nc1ccc(-c2cn3c(n2)SCC3)cc1`: the inhibition is -2.75% (inactive).

As to `CCc1ccccc1NC(=O)c1ccc2snnc2c1`, the inhibition was -10.4% (inactive).

On to `O=C(N/C(=C/c1ccc(Cl)cc1)C(=O)N1CCCCC1)c1ccco1`, for which the inhibition is 7.31% (inactive).

For `COC(=O)C1=CN(Cc2ccc(OC)cc2)C=C(C(=O)OC)C1c1ccc(O)c(OC)c1`, the inhibition is 28.7% (active).

On to `Cc1nonc1NC(=O)c1oc2ccccc2c1C`, for which the inhibition is 1.17% (inactive).

As for `CCCn1nnnc1NCc1ccc(CC)cc1`, the inhibition is 10.3% (inactive).

As for `Cc1cccc(N2Cc3ccccc3C2=NC(=O)c2ccc(Cl)nc2)c1`, the inhibition was 17.6% (inactive).

`COc1ccc(CCNC(=O)C2CCCN2C(=O)Nc2ccccc2)cc1OC` (centres undefined): the inhibition was 2.79% (inactive).

In the case of `CCC(=O)c1ccc(OC(=O)/C=C/c2cc(OC)c(OC)c(OC)c2)cc1`, the inhibition was 6.75% (inactive).

For the molecule `C/C(=N\OCC(=O)O)c1ccc(Cl)cc1`, the inhibition was 8.77% (inactive).

Turning to `Cc1ccccc1CCN(CC(=O)NC1CCCCC1)C(=O)c1csnn1`, the inhibition was 3.08% (inactive).

For the molecule `COc1ccc(C)cc1NC(=O)NCCCCc1ccccc1`, the inhibition was 2.71% (inactive).

As to `CC1CCCN(S(=O)(=O)c2ccc(-c3ccc(=O)[nH]n3)o2)C1` (centres undefined), the inhibition is -20.5% (inactive).

As to `CC(=O)N1CC(C)c2scc(C)[n+]2-c2ccccc21` (centres undefined), the inhibition is 0.91% (inactive).

As to `COc1ccc(NC2CCCN(C(=O)c3ccncc3)C2)cc1` (centres undefined), the inhibition was 5.52% (inactive).

With `C=CCOC(=O)C1=C[C@H](c2ccc(Br)cc2)C[C@H](OCCCCO)O1`, the inhibition was 8.07% (inactive).

Take `CCOc1ccc(CCNC(=O)COC(=O)c2ccc(F)c(S(=O)(=O)N3CCOCC3)c2)cc1OCC`: the inhibition is -5.23% (inactive).

`COc1ccc(C(=O)CSc2nnc(NC(=O)C3CC(=O)N(c4cccc(OC)c4)C3)s2)cc1` (centres undefined): the inhibition was 51.4% (active).

In the case of `CCOC(=O)c1ccc[n+](CC(=O)Nc2ccccc2OC(F)F)c1`, the inhibition is -2.1% (inactive).

`Cc1cc(C)cc(NC(=O)NCc2ccccn2)c1`: the inhibition is -7.86% (inactive).

With `Cc1[nH]n(C(N)=S)c(=O)c1N=Nc1ccc(Cl)cc1Cl`, the inhibition was 27.7% (active).

On to `CC(C)c1ccc(NC(=S)NC2CC3C=CC2C3)cc1` (centres undefined), for which the inhibition is -1.5% (inactive).

With `CC(=O)C1=C(O)C(=O)N(c2ccc(Br)cc2)C1c1ccc([N+](=O)[O-])cc1` (centres undefined), the inhibition is -5.58% (inactive).

For the molecule `COc1cc(Nc2nc3ccc(Cl)cc3n3cnnc23)cc(OC)c1OC`, the inhibition is 2.08% (inactive).

Consider `O=C(CCCn1c(SCC(=O)c2ccc(F)cc2)nc2ccccc2c1=O)NCc1ccco1`, for which the inhibition is 37.8% (active).

Regarding `O=C(Nc1ccccc1F)c1ccc(Cn2cc(Br)cn2)cc1`, the inhibition was -6.22% (inactive).

As to `COC(=O)CSc1nc(C)c2ccc(OC)cc2n1`, the inhibition was 78.5% (active).

Consider `CN(C)S(=O)(=O)c1cccc(-c2nn(-c3ccccc3)cc2/C=C2\SC(=S)N(CC(=O)O)C2=O)c1`, for which the inhibition was 1.09% (inactive).

Take `CCN(CC)CCN1C(=O)C2C(C(=O)Nc3ccc(Br)cc3)C3C=CC2(O3)C1C(=O)NC1CCCCC1` (centres undefined): the inhibition was 5.67% (inactive).

On to `Cc1ccc(-n2c(C)cc(/C=C(\C#N)C(=O)NCC3CCCO3)c2C)cc1` (centres undefined), for which the inhibition is 7.66% (inactive).

On to `CC(Sc1nc2c([nH]c3ccccc32)c(=O)n1C)c1ccccc1` (centres undefined), for which the inhibition was 13.4% (inactive).

As to `Cc1ccc2c(c1)C(O)(CC(=O)c1cccc(-n3cccc3)c1)C(=O)N2` (centres undefined), the inhibition is 2.62% (inactive).

Consider `COc1ccccc1NC(=O)CSc1nc2sc3c(c2c(=O)n1-c1ccccc1)CCN(C)C3`, for which the inhibition is -6.51% (inactive).

Take `CCc1c(C)nc2ncnn2c1N1CCC(C(=O)NCc2ccc3c(c2)OCO3)CC1`: the inhibition was 7.74% (inactive).

Turning to `O=[N+]([O-])c1cccc(S(=O)(=O)N2CCCCCC2)c1`, the inhibition was 1.71% (inactive).

The values above are taken from PubChem BioAssay AID1950 (The Scripps Research Institute Molecular Screening Center, 2009).
